# Test results from PMC4336329 (PLoS ONE, 2015).
# Out of some 310,000 compounds screened, about 2,200 (0.71%) showed an effect of 50% or more. The effect is printed as a negative number. The sample as a whole holds a higher share of strong results than the screen did.
# Target: human ether-à-go-go-related gene (hERG) potassium channel (human, UniProt Q12809)
# Assay: primary screen, population patch clamp on CHO cells stably expressing hERG; higher = less effect of the substance
# Chain of human ether-à-go-go-related gene (hERG) potassium channel (Q12809 whole entry, looked up): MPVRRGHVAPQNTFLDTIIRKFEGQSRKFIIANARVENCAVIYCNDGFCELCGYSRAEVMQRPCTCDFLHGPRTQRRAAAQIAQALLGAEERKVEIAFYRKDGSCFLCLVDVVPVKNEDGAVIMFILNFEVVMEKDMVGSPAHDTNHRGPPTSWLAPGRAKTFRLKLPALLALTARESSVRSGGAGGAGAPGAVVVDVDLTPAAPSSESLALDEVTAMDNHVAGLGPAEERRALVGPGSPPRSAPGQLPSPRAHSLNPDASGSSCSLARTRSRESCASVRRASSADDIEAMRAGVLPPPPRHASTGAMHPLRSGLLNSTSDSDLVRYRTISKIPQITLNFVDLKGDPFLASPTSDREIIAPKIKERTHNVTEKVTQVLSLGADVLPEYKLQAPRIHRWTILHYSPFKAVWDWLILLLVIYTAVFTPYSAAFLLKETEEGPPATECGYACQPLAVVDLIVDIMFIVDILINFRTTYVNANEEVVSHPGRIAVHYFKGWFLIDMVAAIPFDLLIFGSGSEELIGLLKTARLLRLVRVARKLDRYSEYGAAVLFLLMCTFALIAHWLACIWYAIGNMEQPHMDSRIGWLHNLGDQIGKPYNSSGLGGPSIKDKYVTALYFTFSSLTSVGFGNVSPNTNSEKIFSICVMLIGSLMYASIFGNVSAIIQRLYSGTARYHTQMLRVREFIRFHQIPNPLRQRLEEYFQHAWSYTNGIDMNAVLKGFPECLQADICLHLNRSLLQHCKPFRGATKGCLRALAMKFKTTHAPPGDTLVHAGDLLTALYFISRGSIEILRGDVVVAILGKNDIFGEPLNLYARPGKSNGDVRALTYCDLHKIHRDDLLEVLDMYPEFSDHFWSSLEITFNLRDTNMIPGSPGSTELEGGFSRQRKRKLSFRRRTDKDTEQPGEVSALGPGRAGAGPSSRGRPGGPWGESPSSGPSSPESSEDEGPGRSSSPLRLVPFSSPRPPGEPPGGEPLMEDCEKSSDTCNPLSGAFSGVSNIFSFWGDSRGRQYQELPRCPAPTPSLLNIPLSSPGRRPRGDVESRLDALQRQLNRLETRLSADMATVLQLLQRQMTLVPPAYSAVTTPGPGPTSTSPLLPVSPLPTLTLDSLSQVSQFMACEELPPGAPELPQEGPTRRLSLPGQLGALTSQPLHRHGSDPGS
row,SMILES,"hERG current change (%, negative = inhibition) at 1uM [%]"
1,CC(OC(=O)/C(C#N)=C/c1ccc(N(C)C)cc1)C(=O)NCc1ccco1 (stereo not shown),6.56
2,O=C(c1ccccc1)N1CCN(CCc2ccccn2)CC1,16.3
3,COc1ccccc1-n1c(SC(C)C(=O)NCC2CCCO2)nc2cc(Cl)ccc2c1=O (stereo not shown),12.1
4,C/C(N)=C(/C#N)C(=O)COC(=O)CCSc1ccccc1Cl,12.1
5,O=S(=O)(Nc1cc(S(=O)(=O)N2CCOCC2)ccc1N1CCOCC1)c1ccc2c(c1)OCCO2,28.4
6,O=C(CSc1nnc(CNC(=O)c2ccccc2)o1)NCc1ccc2c(c1)OCO2,4.4
7,O=C(Nc1ncnc2sc3c(c12)CCCCC3)c1ccc(F)cc1,14.2
8,Cc1ccc(NC(=O)CSc2nnc(-c3ccco3)o2)c(C)c1,17.5
9,O=C(CSc1nn(-c2ccc(Cl)cc2)c(=S)s1)N1CCN(C(=O)c2ccco2)CC1,-44.1
10,Cc1ccccc1CC1(CO)CCCN(C(=O)c2ccccc2Cl)C1 (stereo not shown),-70.4
11,CCCn1c(=N)c(C(=O)NCc2ccc3c(c2)OCO3)cc2c(=O)n3cccc(C)c3nc21,-67.3
12,O=C(NC(c1ccccc1)c1ccccn1)c1cccc([N+](=O)[O-])c1 (stereo not shown),12.3
13,CCNC(=O)N(CCOC)CC1CCCN(C2Cc3ccccc3C2)C1 (stereo not shown),11.7
14,CS(=O)(=O)NNC(=O)CN1C(=O)C2C3C=CC(C3)C2C1=O (stereo not shown),22.9
15,Cc1cc(Br)cc2c1N(C)C(=O)C2(c1ccc(O)cc1)c1ccc(O)cc1,12
16,CC(=O)c1ccc(OCCCC(=O)Nc2cccc(S(=O)(=O)N3CCCCC3)c2)cc1,-3.68
17,O=C1c2ccccc2C(=O)c2c1cccc2N1CCN(CCO)CC1,-64.7
18,CC(=O)NC(NC(C)=O)c1ccc(Br)cc1,-1.9
19,O=C(c1cc(-c2ccc(Cl)cc2)n[nH]1)N1CCN(C(=O)c2ccco2)CC1,-69.3
20,CCCc1cc(=O)[nH]c(SCC(=O)N(C)C2CCCCC2)n1,13.3
21,O=C(Nc1ccnn1C1CCN(CC(O)CO)CC1)C1CCCC1 (stereo not shown),12.5
22,COc1ccc(-c2csc(N3C(=O)C4C5c6ccccc6C(c6ccccc65)C4C3=O)n2)cc1 (stereo not shown),11.9
23,COc1cc2c(cc1OC)CN(C(=O)COc1ccccc1[N+](=O)[O-])CC2,9.5
24,COc1ccc(N2CCc3c(C)nc4c(OC)cc(OC)cc4c32)cc1,-52.7

row,SMILES,"hERG current change (%, negative = inhibition) at 1uM [%]"
1,C=CCNC(=S)N1CCN(c2ccc([N+](=O)[O-])cc2)CC1,-52.1
2,CC1=NN(c2ccc(C(=O)O)cc2)C(=O)/C1=C/c1ccc(-c2ccccc2F)o1,15.2
3,COc1ccccc1Nc1nc(N)nc(CN2CCC(C)CC2)n1,-37.3
4,COc1cccc(CNc2ccc([N+](=O)[O-])cc2C)c1,10.7
5,CC(C)C(NC(=O)OCc1ccccc1)C(=O)OCC(=O)NC1CC1 (stereo not shown),11.3
6,CCN1CCN(c2c(Cl)cccc2NC(=O)c2ccc(Br)o2)CC1,-59.3
7,O=c1cc(-c2ccccc2)oc2ccccc12,13
8,O=C(c1cc([N+](=O)[O-])ccc1Cl)N1CCN(c2ccc(F)cc2)CC1,0.85
9,Cc1cccc(NC(=O)CNC(=O)COc2cc(F)ccc2[N+](=O)[O-])c1C,15.4
10,CCN(CC)C(=O)C1CCN(Cc2ccc(OCc3ccccc3)cc2)CC1.O=C(O)C(=O)O,-13.3
11,COc1ccc(OCCCCN2CCC(C)CC2)cc1.O=C(O)C(=O)O,0.418
12,Cc1ccc(-n2c(C)cc(C(=O)CSc3nnc4ccccn34)c2C)cc1,0.977
13,CCOc1ccccc1NC(=O)C(NCCN(C)C)c1ccccc1.O=C(O)C(=O)O (stereo not shown),-49.1
14,OC(COC(c1ccc(Cl)cc1)c1ccc(Cl)cc1)CN1CCCC1 (stereo not shown),-75.2
15,COc1ccc(S(=O)(=O)Nc2ccc(Cc3ccncc3)cc2)cc1OC,7.28
16,O=c1[nH]c2ccccc2cc1CN(Cc1cccnc1)S(=O)(=O)c1ccc([N+](=O)[O-])cc1,-5.07
17,O=C(c1cnn2c(C(F)(F)F)cc(-c3ccco3)nc12)N1CCCc2ccccc21,-1.81
18,CCNC(=O)C1(c2ccccc2)CCCC1,5.42
19,CCN(CC)CCOc1nnc(-c2ccc(C)cc2)c2ccccc12,-58.4
20,N=c1c(C(=O)NCCN2CCOCC2)cc2c(=O)n3ccccc3nc2n1CCc1ccccc1,-33.1
21,CCCCN(C)C(=S)Nc1ccc2nc(N3CCN(CC)CC3)cc(C)c2c1,-46.4
22,Cc1nc(NC(=O)c2ccccc2)sc1C,16.6
23,COc1ccccc1Nc1nc(N)nc(CN2CCN(c3ccccc3F)CC2)n1,-9.68
24,CCN(CC)CCNCC(=O)Nc1ccc(Cl)cc1C(=O)c1ccccc1.O=C(O)C(=O)O,-84.2

row,SMILES,"hERG current change (%, negative = inhibition) at 1uM [%]"
1,COc1ccc(CCNC(=O)c2cccc3ccccc23)cc1OC,22
2,COc1ccc(C)cc1NC(=O)C1CCCN(S(=O)(=O)c2ccc(-n3cnnn3)cc2)C1 (stereo not shown),-71.4
3,COc1cc(OC)cc(C(=O)NCC2CCCN(Cc3ccc(SC)cc3)C2)c1 (stereo not shown),-34.6
4,CC(=O)c1cccc(-n2nnnc2SCC(=O)Nc2cc(C)on2)c1,12.1
5,S=C(c1ccc(-c2ccccc2)cc1)N1CCOCC1,7.87
6,OCC1(CCc2ccccc2)CCCN(CCCc2ccccc2)C1 (stereo not shown),-57.6
7,CCOC(=O)C1(Cc2cccc(OC)c2)CCN(Cc2ccc(OC)c(O)c2)CC1,-16.9
8,Cc1cc(NC(=O)c2ccc(F)cc2)n(-c2ccccc2)n1,-75.3
9,Cc1cc(Cl)c2oc(C(=O)N3CCN(C(=O)c4ccco4)CC3)c(C)c2c1,7.14
10,Cc1ccc(CCNC(=O)C2CCCN(S(=O)(=O)N3CC(C)CC(C)C3)C2)cc1 (stereo not shown),16.3
11,CC(/C=N/NC(=O)c1cc(-c2ccncc2)nc2ccccc12)=C\c1ccco1,0.477
12,COc1ccccc1-c1ccc(=O)n(CC(=O)NCc2cccs2)n1,15.8
13,O=C(Oc1ccc(C(=S)N2CCOCC2)cc1)c1ccccc1[N+](=O)[O-],21.2
14,COc1cc(CCC(=O)OCC(=O)Nc2ccc(F)c(F)c2)cc(OC)c1OC,3.59
15,CCOC(=O)c1c2n(c3c(NCc4ccccc4)ncnc13)CCCC2,-70.3
16,Cc1ccc2occ(/C=C/C(=O)O)c(=O)c2c1,9.03
17,O=[N+]([O-])c1ccc(C(O)CN2CCN(Cc3ccccc3)CC2)cc1 (stereo not shown),-73
18,O=S(=O)(c1ccc(Cl)cc1)N1CCC2(CC1)OCCO2,2.73
19,CCC(C)(C)n1nnnc1C(c1ccncc1)N1CCC(C)CC1 (stereo not shown),-0.168
20,C=CCn1c(SCC(=O)NC2CCCC2)nc2c([nH]c3ccccc32)c1=O,-16.9
21,COc1cc(CN2CCN(c3ccccc3F)CC2)cc(OC)c1O,2.78
22,Cc1cc(=S)[nH]c2c(C)cccc12,15.9
23,O=C(Nc1ccnn1C1CCN(C/C=C/c2ccccc2)CC1)c1cccc(F)c1,-58.5
24,CCOC(=O)CSC1=NC(=O)/C(=C/c2ccc(Br)cc2)S1,9.71

row,SMILES,"hERG current change (%, negative = inhibition) at 1uM [%]"
1,Cc1cc(N(C)C)c(C#N)c(=O)[nH]1,12.4
2,COCCNC(=O)c1cc2c(=O)n3cccc(C)c3nc2n(Cc2ccncc2)c1=N,-31.5
3,CCN(CC)CCN(Cc1cc2ccc(C)cc2[nH]c1=O)C(=O)Nc1ccc(Cl)cc1,-78.4
4,CCOC(=O)c1c(C)n(CC(O)c2ccccc2)c2ccc(O)cc12 (stereo not shown),13.6
5,O=C(/C=C/c1ccc(F)cc1)NC(=S)Nc1ccccc1O,13.6
6,Cc1cc(C)c(-c2cc(C(F)(F)F)no2)c(=O)[nH]1,12.2
7,CCOC(=O)C1(CCc2ccccc2)CCN(C2CCSCC2)CC1,-80.7
8,C=CCn1c(SCC(=O)Nc2ccc(C(=O)OC(C)C)cc2)nnc1-c1cccs1,9.31
9,COc1ccc(-c2ccc(S(=O)(=O)n3nc(OC(=O)c4cccs4)cc3N)cc2)cc1,8.64
10,O=C(NCC1CCCN(Cc2ccc3nonc3c2)C1)c1ccc(F)cc1 (stereo not shown),-13.9
11,CCCCn1c(=NC(=O)c2ccco2)c(C(=O)OCC)cc2c(=O)n3ccccc3nc21,-44.1
12,O=C(NNS(=O)(=O)c1ccc(F)cc1)c1ccccc1O,13.6
13,N=c1c(C(=O)NCCN2CCOCC2)cc2c(=O)n3ccccc3nc2n1CCCN1CCOCC1,13.2
14,COCCCNC(=O)c1ccc2nc(Cc3ccc(OC)cc3)oc2c1,10.8
15,Cc1ccc(C(OCC(O)CN2CCCCC2CO)c2ccccc2)cc1 (stereo not shown),-39.7
16,O=C(C1CCCN(S(=O)(=O)c2ccccc2)C1)N1CCN(c2ccc(F)cc2)CC1 (stereo not shown),-62.4
17,CCCC(=O)OC(C(=O)Nc1cc(C(F)(F)F)ccc1Cl)c1ccccc1 (stereo not shown),5.1
18,CN(C)CCNC(=O)/C(=C/c1ccc(-c2cccc([N+](=O)[O-])c2)o1)NC(=O)c1ccccc1,-37.2
19,COc1ccc(OCC(=O)NNC(=O)C(=O)Nc2cc(OC)ccc2OC)cc1,13.5
20,O=C(c1ccc(OC2CCN(Cc3ccc(F)cc3)CC2)cc1)N1CCCC1,7.68
21,CCOC(=O)COc1ccc(S(=O)(=O)NCc2ccncc2)cc1,8.78
22,COc1ccc(CN2CCC(CO)(CCOc3ccccc3)CC2)cc1C,-77.6
